Source: PubChem
Autofluor counter: flagged as autofluorescent in microsphere protease counterscreen; compound autofluorescence counterscreen, microsphere flow cytometry; hits give high values; fluorescence intensity (concentration not given with the values); 3.1% of 360,000 active; AID 624483; in the data active = fluorescence intensity above about 16000; inconclusive = no clear call, values can overlap the other calls
Anthrax LF inh2: anthrax lethal factor protease inhibition. P15917. multiplex microsphere protease cleavage assay, LF. inhibition, % at 10 µM. 0.12% of 360,000 active
Target sequence (P15917 whole entry, looked up): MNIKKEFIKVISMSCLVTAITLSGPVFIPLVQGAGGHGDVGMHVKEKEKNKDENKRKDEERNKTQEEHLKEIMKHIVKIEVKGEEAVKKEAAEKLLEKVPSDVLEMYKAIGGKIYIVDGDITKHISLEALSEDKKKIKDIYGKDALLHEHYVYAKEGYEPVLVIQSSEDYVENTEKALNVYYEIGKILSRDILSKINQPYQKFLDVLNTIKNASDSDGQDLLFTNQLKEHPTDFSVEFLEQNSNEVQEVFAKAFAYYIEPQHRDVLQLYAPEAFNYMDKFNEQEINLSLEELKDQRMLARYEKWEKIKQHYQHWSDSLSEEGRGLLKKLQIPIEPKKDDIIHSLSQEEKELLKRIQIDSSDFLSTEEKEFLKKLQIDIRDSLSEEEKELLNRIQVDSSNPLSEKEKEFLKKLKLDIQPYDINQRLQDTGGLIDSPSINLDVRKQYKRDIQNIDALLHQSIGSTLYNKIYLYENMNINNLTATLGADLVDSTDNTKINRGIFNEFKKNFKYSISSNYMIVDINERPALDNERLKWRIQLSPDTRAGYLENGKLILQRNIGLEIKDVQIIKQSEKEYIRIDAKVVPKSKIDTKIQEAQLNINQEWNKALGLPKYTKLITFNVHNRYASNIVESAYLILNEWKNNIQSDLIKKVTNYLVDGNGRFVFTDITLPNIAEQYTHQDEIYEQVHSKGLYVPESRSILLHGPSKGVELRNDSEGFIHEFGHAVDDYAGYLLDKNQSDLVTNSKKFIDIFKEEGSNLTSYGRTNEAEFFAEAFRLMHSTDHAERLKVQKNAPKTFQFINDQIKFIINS
BoNT A protease: inhibitors of Botulinum neurotoxin A light chain protease; inhibition, % at 10 µM; multiplex microsphere protease substrate cleavage, flow cytometry; 0.17% of 360,000 active; AID 588499
Vc quorum ag-1: quorum light induction in luxS cqsA deficient V. cholerae. AID 588436. V. cholerae BH1578 lux reporter, luminescence, 6 h. 0.16% of 350,000 active. activation, % at 18.7 µM; in the data active = activation mostly above about 9.7%, no sharp cut-off; inconclusive = no clear call, values can overlap the other calls; inactive = mostly below about 3.7%
BJeLR viability: kills HRASV12-expressing BJeLR cells; BJeLR (HRASV12) viability, CellTiter-Glo ATP luminescence, 48 h; inhibition, % (concentration not given with the values); 0.17% of 300,000 active; in the data active = inhibition above about 50%; inconclusive = no clear call, values can overlap the other calls
BoNT F protease: inhibitors of Botulinum neurotoxin F light chain protease; Multiplex microsphere protease cleavage assay, flow cytometry; inhibition, % at 10 µM; 0.22% of 360,000 active; in the data active = inhibition above about 35%, passing the limit was not always enough; inconclusive = no clear call, values can overlap the other calls
Vc quorum ag-2: inducers of V. cholerae quorum light production without autoinducers | 620 tested, under 10 active | V. cholerae BH1578 lux reporter, luminescence, 6 h | activation, % at 50 µM | shares compounds with Vc quorum ag-1; call rule not given here
HeLa 24h tox: kills HeLa cells within 24 hours; HeLa viability, CellTiter-Glo ATP luminescence; shares compounds with Vc quorum ag-1; activity change, negative = cytotoxicity, % at 35 µM; 25 tested, under 10 active; AID 624140;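 active = signal drop with fitted half-maximal concentration at or below twice the highest valid dose; inconclusive = flat curve with 30 to 70% loss, or poor fit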
Large screens that a line does not name were inactive (follow-up assays come after a bar, where shown). A selection: hits, their analogues and other compounds. The true share with any hit is near 3.7%. Rule as the data show it, unless noted: active = inhibition above about 30%; inconclusive = no clear call, values can overlap the other calls; inactive = below that.

Cc1nn(Cc2ccccc2)c(C)c1NC(=O)c1cccs1	none
Cc1ccc(NC(=S)NCCc2c[nH]c3ccccc23)cc1	Vc quorum ag-1 16.7 | Vc quorum ag-2 inactive
COc1ccc([N+](=O)[O-])cc1NC(=O)COC(=O)C12CC3CC(CC(O)(C3)C1)C2	none (no result: BJeLR viability)
O=c1oc2c(CN3CCOCC3)c(O)c(Cl)cc2c2c1CCC2	Vc quorum ag-1 31 (no result: BJeLR viability) | Vc quorum ag-2 inactive
O=c1ncn(-c2cccc(Cl)c2)c2ccccc12	Vc quorum ag-1 active, BoNT F protease inconclusive | Vc quorum ag-2 inactive | HeLa 24h tox inactive
CC(=O)c1c(N2CCC(C(N)=O)CC2)nc(=S)n(-c2ccccc2)c1C	Autofluor counter 22860 | Vc quorum ag-2 inactive
COc1ccc(Cn2c(SCc3ccccc3C)nc3cc(OC)c(OC)cc3c2=N)cc1	none (no result: Autofluor counter, Anthrax LF inh2, BoNT A protease, BoNT F protease)
CCCCN1C(=O)C(CC(=O)NCCN2CCOCC2)CC(C(=O)N(C)C)=C1C (configuration not stated)	none (no result: BJeLR viability)
CCOC(=O)[C@]12CCC=C1N(Cc1cccc3ccccc13)C(=O)[C@H](CC(=O)NCc1ccc(C)o1)C2	none (no result: Vc quorum ag-1, BJeLR viability)
CC(=O)Nc1nc(C)c(Oc2ccc(Cl)cc2)c(=O)[nH]1	BoNT A protease inconclusive, BoNT F protease inconclusive
O=C(Nc1cccc(-c2ccc(N3CCOCC3)nn2)c1)c1ccc([N+](=O)[O-])cc1	none | Vc quorum ag-2 inactive
COc1ccc(NC(=O)C2(C)CCN2Cc2ccc(C(C)C)cc2)cc1OC (configuration not stated)	none (no result: BJeLR viability)
CCN(CC)c1ccc(C=C2C(=O)OC(c3ccccc3)OC2=O)cc1 (configuration not stated)	none
Cc1cc(Cl)ccc1OCC(=O)OCC(=O)NC1CCS(=O)(=O)C1 (configuration not stated)	none (no result: BJeLR viability) | Vc quorum ag-2 inactive
OCCn1c(SC2CCCCC2)nc2ccccc21	Vc quorum ag-1 16.7 | Vc quorum ag-2 inactive
Cc1cc(Cl)ccc1C(O)c1ncc(-c2cccc(C(F)(F)F)c2)[nH]1 (configuration not stated)	none (no result: BJeLR viability)
CCCCNC(=O)c1ccccc1NC(=O)CCSc1ccccc1	none | Vc quorum ag-2 inactive
CC1(C(=O)Nc2cccc(OC(F)(F)F)c2)Cc2c(-c3cccc(C(N)=O)c3)ccnc2O1 (configuration not stated)	none (no result: BJeLR viability)
COC(=O)Cn1nc(-c2ccccc2)c2ccccc21	none | Vc quorum ag-2 inactive
CCCCCn1nc(C(=O)N(CC(C)C)c2c(N)n(CCCC)c(=O)[nH]c2=O)c2ccccc2c1=O	none | Vc quorum ag-2 inactive
CCNS(=O)(=O)c1ccc(NS(C)(=O)=O)cc1	none
O=C(/C=C/c1cc([N+](=O)[O-])ccc1OC(F)F)NCc1ccc(Cl)cc1	none
O=c1c2c3nc4ccccc4nc3n(/N=C/c3ccccn3)c2ncn1-c1ccccc1	BoNT F protease inconclusive
COc1ccc(C(C)(NC(C)=O)c2nc(-c3ccc(F)cc3OC)cs2)cc1 (configuration not stated)	none (no result: BJeLR viability)
C=CCn1c(C)nnc1SCC(=O)N1c2ccccc2NC(=O)C1(C)C	none (no result: BJeLR viability)
COc1cccc(C(c2cccc(OC)c2)c2ccccc2C(=O)O)c1	none (no result: BJeLR viability)
Cc1onc(-c2ccccc2)c1C(=O)Nc1nc2c(s1)CCCC2	Vc quorum ag-1 7.6 | Vc quorum ag-2 inactive
CCCCC(=O)Nc1c(-c2ccc(OC)c(OC)c2)c(=O)c2ccccc2n1C	none
CC(C)N1CCC(C)(C(=O)Nc2cccc3c2CCCC3)C1 (configuration not stated)	none (no result: BJeLR viability)
CN(C)C(=O)c1cnc(Cc2c[nH]c3ccccc23)c(I)c1	none (no result: BJeLR viability)
CCOC(=O)c1sc2cc([N+](=O)[O-])cc(SCCO)c2c1N	Vc quorum ag-1 22.8 | Vc quorum ag-2 inactive
CCOc1nc(-c2ccc(Cl)cc2Cl)ccc1C#N	Autofluor counter inconclusive
O=C(NCC1CC1)C1Cc2c(-c3ccc4c(c3)OCO4)ccnc2O1 (configuration not stated)	none (no result: BJeLR viability)
CCc1sc(N(C(=O)Cc2ccccc2)c2ccc(F)cc2)nc1-c1ccccc1	none | Vc quorum ag-2 inactive
CCCOC(=O)c1ccc(NC(=O)CCC(=O)OCC)cc1	Autofluor counter 21063 | Vc quorum ag-2 inactive
Cc1ccc2oc(NC3=NC4(CCCC4)C4=C(CCCC4=O)N3)nc2c1	none (no result: BJeLR viability)
COC(=O)CC1(C(=O)OC)Nc2cc(Cl)c(Cl)cc2S(=O)(=O)N1O (configuration not stated)	none (no result: BJeLR viability)
COc1cccc(C(O)c2nc(-c3ccccc3)cs2)c1 (configuration not stated)	none (no result: BJeLR viability)
Cc1ccc2onc(CC(=O)O)c2c1	none | Vc quorum ag-2 inactive
CC1(C)CC(=O)C(C=NCCN2CCN(CC(=O)Nc3ccc(F)cc3)CC2)=C(O)C1	none
CN(CC(=O)NCCN1CCOCC1)S(=O)(=O)c1ccc(Cl)cc1	Vc quorum ag-1 37 (no result: BJeLR viability) | Vc quorum ag-2 inactive
CCCCCCCCn1c(N2CCN(c3cccc(Cl)c3)CC2)nc2c1c(=O)[nH]c(=O)n2C	none
CC(C)Nc1ncnc2c1ncn2[C@H]1CN(Cc2ccc(F)cc2)C[C@@H](CO)O1	none (no result: BJeLR viability)
O=C(O)c1cn[nH]c1-n1cnnn1	none | Vc quorum ag-2 inactive
CCOC(=O)C1(C)CCN1C(=O)c1cccs1 (configuration not stated)	none (no result: BJeLR viability)
O=C(/C=C/c1ccccc1)Nc1cccc(C(=O)NCCCCc2ccccc2)c1	none (no result: BJeLR viability)
O=C1CCCCCCC(=O)[C@H](O)C[C@H](c2ccccc2)O1	none (no result: Vc quorum ag-1, BJeLR viability)
CC(C)C[C@H]1CN(CCCC[C@H]2CNC(=O)C(=O)N2CCc2ccc(O)cc2)C(=O)C(=O)N1CCc1ccc(O)cc1	none (no result: Vc quorum ag-1, BJeLR viability)
CCOCCCNC(=O)C(NC(=O)c1cnccn1)c1ccc(C)cc1 (configuration not stated)	Vc quorum ag-1 27.8 | Vc quorum ag-2 inactive
CCCC(=O)NC1CCCc2c1cnn2-c1ccc(C)c(C)c1 (configuration not stated)	none | Vc quorum ag-2 inactive
CN(Cc1ccccc1)C(=O)[C@@H]1CCCN1C(=O)[C@@H]1CCCN1C(=O)c1ccc(Cl)cc1	none (no result: Vc quorum ag-1, BJeLR viability)
CC1=C(C(=O)N(C(C)C)C(C)C)CC(CC(=O)NCC2CCCCC2)C(=O)N1Cc1ccc(C(C)(C)C)cc1 (configuration not stated)	none (no result: Vc quorum ag-1, BJeLR viability)
CCOC(=O)/C=C1\Nc2ccccc2OC1=O	none
Cc1cc(Oc2ccc(C#N)cc2)nc(N2CCOCC2)n1	Vc quorum ag-1 25 | Vc quorum ag-2 inactive
COc1ccc(OCC(=O)Nc2ccccc2OC)cc1	Vc quorum ag-1 29 | Vc quorum ag-2 inactive
CCCC(=O)Nc1c(-c2ccc(OC)cc2)c(=O)c2ccccc2n1C	none
O=C(O)CCCn1nc(-c2ccccc2)c2ccccc21	none
